According to the supplement of paper PMC11732987, “Enantioselective OTUD7B fragment discovery through chemoproteomics screening and high-throughput optimisation” (Communications Chemistry, 2025):

What was measured:
Test in all cases: log2 ratio of Biotin-Ahx-Ub-VS probe labelling (fragment/DMSO); higher = less target engagement (more negative = stronger competition), active = hit call of the paper (q ≤ 0.05, log2 ratio ≤ -1)
Conditions in all cases: compound concentration: 200 uM; treatment time: 3 h
OTUD6B = biological target: T1, OTUD6B (UniProt Q8N6M0)
T1 sequence (whole entry): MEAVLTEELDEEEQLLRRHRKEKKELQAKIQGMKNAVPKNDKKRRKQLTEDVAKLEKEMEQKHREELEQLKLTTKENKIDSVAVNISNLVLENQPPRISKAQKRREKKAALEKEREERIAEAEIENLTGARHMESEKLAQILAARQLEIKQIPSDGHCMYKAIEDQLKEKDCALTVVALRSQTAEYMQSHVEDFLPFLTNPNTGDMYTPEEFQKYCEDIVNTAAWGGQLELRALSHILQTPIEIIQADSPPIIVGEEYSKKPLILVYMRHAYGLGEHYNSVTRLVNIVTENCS
In short: (§1)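 Average log2 ratios of fragment over vehicle were obtained by unpaired t-test from global-median-normalised Spectronaut label-free quantities. Proteins with ≥2 unique peptides were included. HEK293T lysate (495 µg per sample) was treated in triplicate with fragment at 200 µM or vehicle for 3 h, then with Biotin-Ahx-Ub-VS at 0.5 µM final for 1 h, and labelled DUBs were NeutrAvidin-enriched and run by diaPASEF LC-MS/MS.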

OTUD7B = biological target: T2, OTUD7B (UniProt Q6GQQ9)
T2 sequence (whole entry): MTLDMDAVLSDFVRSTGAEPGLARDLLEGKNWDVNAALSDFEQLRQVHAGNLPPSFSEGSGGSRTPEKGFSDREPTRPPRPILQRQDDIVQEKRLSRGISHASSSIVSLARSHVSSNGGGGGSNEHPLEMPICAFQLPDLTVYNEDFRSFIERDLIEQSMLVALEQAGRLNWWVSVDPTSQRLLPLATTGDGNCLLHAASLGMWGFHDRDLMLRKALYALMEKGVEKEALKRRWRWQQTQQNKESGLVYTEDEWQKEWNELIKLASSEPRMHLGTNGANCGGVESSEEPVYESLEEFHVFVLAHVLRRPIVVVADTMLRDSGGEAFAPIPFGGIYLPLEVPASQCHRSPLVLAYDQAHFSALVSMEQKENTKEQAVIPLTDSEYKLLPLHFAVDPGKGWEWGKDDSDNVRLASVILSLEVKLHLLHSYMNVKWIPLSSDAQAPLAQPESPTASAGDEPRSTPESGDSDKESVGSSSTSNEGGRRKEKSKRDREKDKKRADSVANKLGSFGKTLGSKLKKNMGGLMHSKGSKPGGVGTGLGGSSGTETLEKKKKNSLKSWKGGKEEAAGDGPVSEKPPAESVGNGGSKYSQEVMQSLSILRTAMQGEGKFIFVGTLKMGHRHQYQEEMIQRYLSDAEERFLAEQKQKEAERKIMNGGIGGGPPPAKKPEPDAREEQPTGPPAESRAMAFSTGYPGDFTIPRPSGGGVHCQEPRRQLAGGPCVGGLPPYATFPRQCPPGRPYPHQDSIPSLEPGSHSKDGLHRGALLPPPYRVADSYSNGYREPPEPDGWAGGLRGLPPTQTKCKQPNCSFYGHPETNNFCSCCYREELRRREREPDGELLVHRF
In short: as §1

PRPF8 = PRPF8 (UniProt Q6P2Q9)
In short: as §1

PSMD7 = biological target: T3, PSMD7 (UniProt P51665)
T3 sequence (whole entry): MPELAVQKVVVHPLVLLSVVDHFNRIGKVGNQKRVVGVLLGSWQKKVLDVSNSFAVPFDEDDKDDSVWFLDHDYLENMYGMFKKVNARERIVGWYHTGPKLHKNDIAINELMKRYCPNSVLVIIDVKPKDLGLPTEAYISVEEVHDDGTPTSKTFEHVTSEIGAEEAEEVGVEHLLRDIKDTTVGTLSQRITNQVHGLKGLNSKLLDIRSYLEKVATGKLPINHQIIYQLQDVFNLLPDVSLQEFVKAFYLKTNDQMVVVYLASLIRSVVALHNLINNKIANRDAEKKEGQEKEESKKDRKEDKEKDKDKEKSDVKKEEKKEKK
In short: as §1

UCHL1 = UCHL1 (UniProt P09936)
In short: as §1

UCHL3 = biological target: T4, UCHL3 (UniProt P15374)
T4 sequence (whole entry): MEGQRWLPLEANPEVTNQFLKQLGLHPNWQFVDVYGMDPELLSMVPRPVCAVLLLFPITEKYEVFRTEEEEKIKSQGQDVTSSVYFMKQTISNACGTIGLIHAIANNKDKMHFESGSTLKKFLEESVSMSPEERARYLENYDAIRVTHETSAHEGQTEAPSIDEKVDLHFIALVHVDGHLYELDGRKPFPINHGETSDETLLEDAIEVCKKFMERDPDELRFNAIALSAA
In short: as §1

UCHL5 = biological target: T5, UCHL5 (UniProt Q9Y5K5)
T5 sequence (whole entry): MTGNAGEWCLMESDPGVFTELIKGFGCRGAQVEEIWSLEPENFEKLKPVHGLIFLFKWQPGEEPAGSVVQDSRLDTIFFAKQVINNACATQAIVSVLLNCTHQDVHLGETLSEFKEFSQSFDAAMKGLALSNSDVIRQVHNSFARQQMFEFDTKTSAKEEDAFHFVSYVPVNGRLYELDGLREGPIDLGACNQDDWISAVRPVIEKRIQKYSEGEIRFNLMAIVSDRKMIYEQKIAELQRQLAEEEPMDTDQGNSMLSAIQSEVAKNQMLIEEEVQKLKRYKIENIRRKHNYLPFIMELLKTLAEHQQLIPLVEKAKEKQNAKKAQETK
In short: as §1

USP10 = USP10 (UniProt Q14694)
In short: as §1

USP15 = biological target: T6, USP15 (UniProt Q9Y4E8)
T6 sequence (whole entry): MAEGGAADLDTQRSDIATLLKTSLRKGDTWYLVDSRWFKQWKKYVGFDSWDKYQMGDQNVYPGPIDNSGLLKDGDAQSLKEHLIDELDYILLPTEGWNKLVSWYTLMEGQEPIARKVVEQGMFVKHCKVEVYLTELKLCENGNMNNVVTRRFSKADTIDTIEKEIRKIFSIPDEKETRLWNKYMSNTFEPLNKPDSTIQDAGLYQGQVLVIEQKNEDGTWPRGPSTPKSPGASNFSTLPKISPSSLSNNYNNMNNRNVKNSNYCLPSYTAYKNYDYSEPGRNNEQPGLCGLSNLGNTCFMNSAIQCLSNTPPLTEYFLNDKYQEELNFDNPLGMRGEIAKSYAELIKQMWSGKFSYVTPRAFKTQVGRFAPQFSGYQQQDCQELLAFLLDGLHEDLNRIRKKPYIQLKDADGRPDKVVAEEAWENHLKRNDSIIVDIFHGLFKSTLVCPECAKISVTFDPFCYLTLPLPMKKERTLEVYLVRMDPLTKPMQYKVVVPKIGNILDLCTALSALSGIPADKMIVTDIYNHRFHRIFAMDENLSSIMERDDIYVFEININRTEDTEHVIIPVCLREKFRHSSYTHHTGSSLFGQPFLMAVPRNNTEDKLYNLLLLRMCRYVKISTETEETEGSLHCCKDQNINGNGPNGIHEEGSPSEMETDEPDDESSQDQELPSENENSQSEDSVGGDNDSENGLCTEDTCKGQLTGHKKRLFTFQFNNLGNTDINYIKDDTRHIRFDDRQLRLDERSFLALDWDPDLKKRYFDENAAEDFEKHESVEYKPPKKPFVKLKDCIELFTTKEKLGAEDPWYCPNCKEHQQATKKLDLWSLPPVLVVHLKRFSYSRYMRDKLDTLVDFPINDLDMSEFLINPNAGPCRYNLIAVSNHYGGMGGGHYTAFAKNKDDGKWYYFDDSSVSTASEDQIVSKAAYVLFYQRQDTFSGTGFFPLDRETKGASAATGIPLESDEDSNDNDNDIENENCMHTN
In short: as §1

USP16 = USP16 (UniProt Q9Y5T5)
In short: as §1

Measured: log2 ratio of Biotin-Ahx-Ub-VS probe labelling

Chain of UCHL1 (P09936 whole entry, looked up): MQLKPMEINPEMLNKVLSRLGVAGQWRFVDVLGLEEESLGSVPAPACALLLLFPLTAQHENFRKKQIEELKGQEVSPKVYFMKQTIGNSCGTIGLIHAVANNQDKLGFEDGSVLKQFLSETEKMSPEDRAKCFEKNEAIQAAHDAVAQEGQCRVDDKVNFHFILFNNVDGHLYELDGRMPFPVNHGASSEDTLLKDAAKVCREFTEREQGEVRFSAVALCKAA
Chain of USP16 (Q9Y5T5 whole entry, looked up): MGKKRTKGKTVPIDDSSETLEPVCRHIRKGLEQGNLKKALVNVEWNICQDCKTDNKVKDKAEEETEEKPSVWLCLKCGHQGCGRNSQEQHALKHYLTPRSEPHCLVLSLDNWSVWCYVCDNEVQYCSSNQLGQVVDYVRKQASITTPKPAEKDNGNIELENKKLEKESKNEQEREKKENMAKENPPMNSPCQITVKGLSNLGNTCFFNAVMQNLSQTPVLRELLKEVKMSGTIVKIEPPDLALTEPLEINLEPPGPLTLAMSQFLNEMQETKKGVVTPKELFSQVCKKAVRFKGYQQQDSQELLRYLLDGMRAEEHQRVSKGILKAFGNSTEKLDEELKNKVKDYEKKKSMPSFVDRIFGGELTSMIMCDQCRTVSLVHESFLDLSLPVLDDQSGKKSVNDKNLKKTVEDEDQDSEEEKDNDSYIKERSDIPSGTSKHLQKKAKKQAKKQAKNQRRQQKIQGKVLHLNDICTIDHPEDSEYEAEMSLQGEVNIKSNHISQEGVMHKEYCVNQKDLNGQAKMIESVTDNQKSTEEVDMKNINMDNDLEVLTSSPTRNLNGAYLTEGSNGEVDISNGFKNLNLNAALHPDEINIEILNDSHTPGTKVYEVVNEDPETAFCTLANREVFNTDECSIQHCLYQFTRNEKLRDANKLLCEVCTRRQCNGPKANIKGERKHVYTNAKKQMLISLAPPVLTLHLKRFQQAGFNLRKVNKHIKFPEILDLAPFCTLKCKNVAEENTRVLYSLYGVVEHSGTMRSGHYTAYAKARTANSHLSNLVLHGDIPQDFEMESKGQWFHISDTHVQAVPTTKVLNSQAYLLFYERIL
Chain of USP10 (Q14694 whole entry): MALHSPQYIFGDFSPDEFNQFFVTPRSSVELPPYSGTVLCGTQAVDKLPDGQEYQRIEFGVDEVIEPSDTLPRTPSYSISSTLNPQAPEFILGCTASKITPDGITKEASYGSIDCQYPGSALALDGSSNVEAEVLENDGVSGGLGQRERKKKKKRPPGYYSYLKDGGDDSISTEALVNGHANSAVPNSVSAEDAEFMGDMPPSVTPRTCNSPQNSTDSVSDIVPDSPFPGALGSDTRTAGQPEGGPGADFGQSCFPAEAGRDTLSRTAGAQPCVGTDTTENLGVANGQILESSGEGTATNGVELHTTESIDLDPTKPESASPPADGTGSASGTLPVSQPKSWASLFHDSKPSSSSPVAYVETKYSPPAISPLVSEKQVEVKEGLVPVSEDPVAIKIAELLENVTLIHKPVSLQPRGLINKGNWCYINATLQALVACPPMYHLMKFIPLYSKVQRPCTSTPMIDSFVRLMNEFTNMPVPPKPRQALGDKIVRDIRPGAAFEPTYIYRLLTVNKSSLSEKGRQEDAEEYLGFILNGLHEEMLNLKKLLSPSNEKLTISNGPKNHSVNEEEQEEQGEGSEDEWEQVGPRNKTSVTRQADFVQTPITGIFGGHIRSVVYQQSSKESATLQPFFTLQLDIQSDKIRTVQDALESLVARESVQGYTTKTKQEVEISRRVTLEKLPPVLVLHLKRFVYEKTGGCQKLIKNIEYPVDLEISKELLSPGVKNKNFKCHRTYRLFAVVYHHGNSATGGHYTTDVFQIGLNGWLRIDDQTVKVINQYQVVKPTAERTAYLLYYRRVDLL

Cl.O=C(CCl)N1CCn2cncc2C1
inactive: OTUD6B -0.541 | OTUD7B -0.166 | PRPF8 0.208 | PSMD7 0.0226 | UCHL3 0.291 | UCHL5 0.0547 | USP10 -0.131 | USP15 -0.372 | USP16 -0.425
active: UCHL1 -1.37
